Columns and labels:
Test in all cases: PBM binding z-score (relative to random genomic background probes); higher = stronger binding; sequences stand for … in GC…GCGATTGACAGCGTAGAATGAAGG
[1] = tested on: RARb homodimer (NR concentration 270 nM)
Outline: (§1)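 On custom Agilent 4×180K arrays, double-stranded probes with 34-nt variable regions carried direct-repeat seeds, single-nucleotide variants, half-site ablations or random human genomic background. Ligand-free nuclear receptor dimers were applied for 1 h, and binding was read with antibodies against each partner (one per run). Binding z-scores come from regression-normalized fluorescence, with the random background probes as reference.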

[2] = tested on: RARg:RXRa (NR concentration 270 nM, RXRa partner concentration 90 nM)
Outline: as §1

[3] = tested on: RARg homodimer (NR concentration 270 nM)
Outline: as §1

[4] = tested on: RXRa DBDmut IVT, anti-RXR (DBD mutation: RXRa K156A/R161A, NR concentration 90 nM)
Outline: as §1

[5] = tested on: RXRa homodimer (NR concentration 180 nM)
Outline: as §1

[6] = tested on: THRa:RXRa (NR concentration 90 nM, RXRa partner concentration 90 nM)
Outline: as §1

[7] = tested on: THRa homodimer (NR concentration 90 nM)
Outline: as §1

[8] = tested on: VDR homodimer (NR concentration 270 nM)
Outline: as §1

TCTATTATTTGAAGGGCAACCGACGAGTCCGTTT
PBM binding z-score [1]: 1.34
PBM binding z-score [2]: 0.739
PBM binding z-score [3]: 0.634
PBM binding z-score [4]: 2.12
PBM binding z-score [5]: 0.997
PBM binding z-score [6]: 0.552
PBM binding z-score [7]: 0.572
PBM binding z-score [8]: 2.12

ATCTCTAGGTAGCCAAGTTCAGTGAATGCCGAAC
PBM binding z-score [1]: 0.866
PBM binding z-score [2]: 0.375
PBM binding z-score [3]: 0.381
PBM binding z-score [4]: 0.591
PBM binding z-score [5]: 0.0776
PBM binding z-score [6]: 0.48
PBM binding z-score [7]: 0.337
PBM binding z-score [8]: 2.15

ATCGAAAGGTCGACGAGGTGAGTTTACACCGTTT
PBM binding z-score [1]: 3.04
PBM binding z-score [2]: 4.11
PBM binding z-score [3]: 3.94
PBM binding z-score [4]: 1.48
PBM binding z-score [5]: 4.05
PBM binding z-score [6]: 3.8
PBM binding z-score [7]: 0.782
PBM binding z-score [8]: 2.35

CGAACCAGGTCATTGACAGGACAGTGAATAGTAA
PBM binding z-score [1]: 2.5
PBM binding z-score [2]: 4.94
PBM binding z-score [3]: 4.22
PBM binding z-score [4]: 3.22
PBM binding z-score [5]: 3.57
PBM binding z-score [6]: 3.31
PBM binding z-score [7]: 1.84
PBM binding z-score [8]: 1.8

ACCAGTTGGTCAGCTGAGGTCACACACAATTCGG
PBM binding z-score [1]: 4.44
PBM binding z-score [2]: 4.2
PBM binding z-score [3]: 4.52
PBM binding z-score [4]: 1.29
PBM binding z-score [5]: 4.27
PBM binding z-score [6]: 5.07
PBM binding z-score [7]: 5
PBM binding z-score [8]: 3.47

CGTCCAAGGTCAGCATGTCAGTGAAAGCGACGTG
PBM binding z-score [1]: 3.99
PBM binding z-score [2]: 5.21
PBM binding z-score [3]: 6
PBM binding z-score [4]: 2.51
PBM binding z-score [5]: 4.01
PBM binding z-score [6]: 3.54
PBM binding z-score [7]: 2.02
PBM binding z-score [8]: 0.761

TCATATAGGTATAAGGTGAAAGTCGGTGTGGTAA
PBM binding z-score [1]: 1.17
PBM binding z-score [2]: 0.768
PBM binding z-score [3]: 0.521
PBM binding z-score [4]: 1.77
PBM binding z-score [5]: 1.35
PBM binding z-score [6]: 2.68
PBM binding z-score [7]: 2.4
PBM binding z-score [8]: 0.494

ACTAGCAGCCCAAGTTTGGGTCACTCAAACAAAG
PBM binding z-score [1]: 1.74
PBM binding z-score [2]: 0.618
PBM binding z-score [3]: 0.518
PBM binding z-score [4]: -0.56
PBM binding z-score [5]: 0.612
PBM binding z-score [6]: 2.1
PBM binding z-score [7]: 1.15
PBM binding z-score [8]: -0.0283

TCATATAGGTAAAGGGGAAAGTCGAACGATATGA
PBM binding z-score [1]: 0.241
PBM binding z-score [2]: 0.707
PBM binding z-score [3]: 0.688
PBM binding z-score [4]: 1.39
PBM binding z-score [5]: 1.21
PBM binding z-score [6]: 0.241
PBM binding z-score [7]: -0.0232
PBM binding z-score [8]: -0.173

CTCGAAAAGTCGGTTGAGGTGAGTATACGGATAA
PBM binding z-score [1]: 0.0667
PBM binding z-score [2]: 0.446
PBM binding z-score [3]: 0.172
PBM binding z-score [4]: -0.0991
PBM binding z-score [5]: 0.212
PBM binding z-score [6]: 3.57
PBM binding z-score [7]: 1.15
PBM binding z-score [8]: -0.144

CGAACGAGGTCAAGGACAGTGAATCTCCGCACGC
PBM binding z-score [1]: 4.19
PBM binding z-score [2]: 6.33
PBM binding z-score [3]: 6.59
PBM binding z-score [4]: 4.23
PBM binding z-score [5]: 7.03
PBM binding z-score [6]: 4.43
PBM binding z-score [7]: 3.19
PBM binding z-score [8]: 3.5

GCAGACAGGTGAAACGGAGGTAACTCAGGGTGGC
PBM binding z-score [1]: 0.345
PBM binding z-score [2]: 1.4
PBM binding z-score [3]: 0.25
PBM binding z-score [4]: -0.66
PBM binding z-score [5]: 0.757
PBM binding z-score [6]: 1.83
PBM binding z-score [7]: -0.0224
PBM binding z-score [8]: -0.566

CAAACTAGGTCAAGAGGTGAAAGTCCGCTTCCCG
PBM binding z-score [1]: 4.18
PBM binding z-score [2]: 5.62
PBM binding z-score [3]: 5.36
PBM binding z-score [4]: 1.5
PBM binding z-score [5]: 4.52
PBM binding z-score [6]: 3.58
PBM binding z-score [7]: 1.67
PBM binding z-score [8]: 0.973

CGAACTAGGTCATTGACATGACAGTGAATAGTAA
PBM binding z-score [1]: 2.55
PBM binding z-score [2]: 3.68
PBM binding z-score [3]: 4.2
PBM binding z-score [4]: 2.17
PBM binding z-score [5]: 2.84
PBM binding z-score [6]: 2.68
PBM binding z-score [7]: 0.792
PBM binding z-score [8]: 1.36

CCTAGTTGGTCAAGGTCACAGACGCTATAGGTAC
PBM binding z-score [1]: 4.33
PBM binding z-score [2]: 4.74
PBM binding z-score [3]: 5.11
PBM binding z-score [4]: 2.16
PBM binding z-score [5]: 4.88
PBM binding z-score [6]: 4.13
PBM binding z-score [7]: 4.27
PBM binding z-score [8]: 3.55

CGTCCAAGGTCAGCAGATCAGTGAAAGCGACGTG
PBM binding z-score [1]: 3.69
PBM binding z-score [2]: 4.89
PBM binding z-score [3]: 5.8
PBM binding z-score [4]: 2.42
PBM binding z-score [5]: 3.8
PBM binding z-score [6]: 3.42
PBM binding z-score [7]: 2.11
PBM binding z-score [8]: 0.793

TCTTGTTGATCAATAGAGGTTAAGAAAGTGCGCT
PBM binding z-score [1]: 1.09
PBM binding z-score [2]: 0.58
PBM binding z-score [3]: 0.28
PBM binding z-score [4]: 0.766
PBM binding z-score [5]: 1.48
PBM binding z-score [6]: 1.58
PBM binding z-score [7]: -0.22
PBM binding z-score [8]: 0.411

GTACCAAGGTGAATAGATCGTTGATGAGTAGGCG
PBM binding z-score [1]: 0.231
PBM binding z-score [2]: 0.664
PBM binding z-score [3]: 0.719
PBM binding z-score [4]: -0.335
PBM binding z-score [5]: 0.634
PBM binding z-score [6]: 1.03
PBM binding z-score [7]: 0.372
PBM binding z-score [8]: -0.106

ATATGTAGGTTAACGGTCATTCAGGTTGGTTCGC
PBM binding z-score [1]: 2.72
PBM binding z-score [2]: 2.13
PBM binding z-score [3]: 2
PBM binding z-score [4]: 1.34
PBM binding z-score [5]: 1.88
PBM binding z-score [6]: 1.62
PBM binding z-score [7]: 0.747
PBM binding z-score [8]: 1.84

ATCTCTAGCTAAAAGTTCAGTGAATCCCGAGGAT
PBM binding z-score [1]: 2.38
PBM binding z-score [2]: 1.43
PBM binding z-score [3]: 1.84
PBM binding z-score [4]: 0.736
PBM binding z-score [5]: 0.493
PBM binding z-score [6]: 0.457
PBM binding z-score [7]: -0.0184
PBM binding z-score [8]: 1.64

CAAACTAGGTCGAGAGGTCAAAGTCCGCTTCCCG
PBM binding z-score [1]: 4.73
PBM binding z-score [2]: 5.98
PBM binding z-score [3]: 5.09
PBM binding z-score [4]: 2.17
PBM binding z-score [5]: 6.17
PBM binding z-score [6]: 3.62
PBM binding z-score [7]: 1.8
PBM binding z-score [8]: 3.99

CCTGCTAGGTCATGGTCAGCCAATCTACAGTATG
PBM binding z-score [1]: 3.14
PBM binding z-score [2]: 3.98
PBM binding z-score [3]: 4.45
PBM binding z-score [4]: 1.26
PBM binding z-score [5]: 3.04
PBM binding z-score [6]: 3.07
PBM binding z-score [7]: 1.18
PBM binding z-score [8]: 0.0846

TATACAGGGTCAAATGCCAGAGTACGAATGTCGA
PBM binding z-score [1]: 3.11
PBM binding z-score [2]: 5.88
PBM binding z-score [3]: 4.98
PBM binding z-score [4]: 3.42
PBM binding z-score [5]: 6.54
PBM binding z-score [6]: 3.6
PBM binding z-score [7]: 0.982
PBM binding z-score [8]: 3.62

ACAGACAGCTGAGTGAAGGTAACTCAGCTGGACG
PBM binding z-score [1]: -0.758
PBM binding z-score [2]: -0.23
PBM binding z-score [3]: -0.426
PBM binding z-score [4]: -0.997
PBM binding z-score [5]: 0.00757
PBM binding z-score [6]: -0.178
PBM binding z-score [7]: -0.586
PBM binding z-score [8]: -0.66

CCTCGGAGGACAACAGGGGGTCAGAGCTGCCAGA
PBM binding z-score [1]: 3.52
PBM binding z-score [2]: 4.25
PBM binding z-score [3]: 3.49
PBM binding z-score [4]: 0.19
PBM binding z-score [5]: 3.24
PBM binding z-score [6]: 3.27
PBM binding z-score [7]: 1.04
PBM binding z-score [8]: 1.28

ACCTCTAGGTAACAAGTTCAGTGAAAGAGAGGAC
PBM binding z-score [1]: 1.85
PBM binding z-score [2]: 1.11
PBM binding z-score [3]: 1.08
PBM binding z-score [4]: 0.979
PBM binding z-score [5]: 0.678
PBM binding z-score [6]: 1.21
PBM binding z-score [7]: 0.425
PBM binding z-score [8]: 2.2

ACAGACAGGTGATGAAGGAAACTCAGGCTATCAT
PBM binding z-score [1]: 0.24
PBM binding z-score [2]: 0.168
PBM binding z-score [3]: 0.36
PBM binding z-score [4]: -0.0618
PBM binding z-score [5]: 0.38
PBM binding z-score [6]: 0.154
PBM binding z-score [7]: 0.0695
PBM binding z-score [8]: -0.33

CCTCGTTGGTCAAGGTCACACACGCTATAGGTAC
PBM binding z-score [1]: 4.51
PBM binding z-score [2]: 4.58
PBM binding z-score [3]: 5.23
PBM binding z-score [4]: 1.8
PBM binding z-score [5]: 4.83
PBM binding z-score [6]: 4.05
PBM binding z-score [7]: 4.37
PBM binding z-score [8]: 3.86

Reference: the supplement of paper PMC6555819
